Laboratory results taken from the supplement of paper PMC12350171.
Where a name gives a salt, the structure may show the parent alone. Values without a mark were called inactive.

How the values were obtained:
Conditions in all cases: 20 µM
[1] = system: Salmonella enterica typhimurium; test: growth AUC normalised to DMSO control (fraction of control); higher = less growth inhibition, active = hit call of the paper
Method in brief: (§1)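 Three biological replicates were carried out, with OD578 read hourly for 24 h. Before inoculation at a starting OD578 of 0.01, pathogens were passaged anaerobically twice; plates were pre-reduced mGAM containing 20 μM compound and 1% DMSO, sealed with breathable membranes, and the Haemophilus parainfluenzae medium carried added hemin and NAD. Area under each growth curve was calculated by the trapezoidal rule up to the exponential-to-stationary transition and normalised to DMSO controls on the same plate.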

Shigella flexneri = test: as above
Method in brief: as §1

Vibrio cholerae = test: as above
Method in brief: as §1

[2] = system: Yersinia pseudotuberculosis; test: as above
Method in brief: as §1

P. vulgatus WT = test: growth AUC normalised to DMSO control (median) (fraction of control); higher = less growth inhibition, active = hit call of the paper
Method in brief: (§2)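 After two overnight anaerobic passages, strains were inoculated at OD578 0.01 into mGAM in 96-well plates containing approved-drug library compounds at 20 μM and 1% DMSO. Growth was followed by reading OD578 hourly for 24 h within an anaerobic incubator. Area under the curve, taken by the trapezoidal rule up to the start of stationary phase, was normalised to same-plate vehicle wells, and the median of three biological replicates is listed.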

[3] = system: S. enterica typhimurium WT; test: as above
Method in brief: as §2

[4] = system: S. enterica typhimurium tolC KO; test: as above
Method in brief: as §2

P. vulgatus RND KO = test: as above
Method in brief: as §2
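For growth AUC normalised to DMSO control (median) in this document: active when median AUC fell below 0.1.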

Row | Compound | growth AUC normalised to DMSO control [1] | growth AUC normalised to DMSO control (Shigella flexneri) | growth AUC normalised to DMSO control (Vibrio cholerae) | growth AUC normalised to DMSO control [2] | growth AUC normalised to DMSO control (P. vulgatus WT) | growth AUC normalised to DMSO control [3] | growth AUC normalised to DMSO control [4] | growth AUC normalised to DMSO control (P. vulgatus RND KO)
1 | O=C(O)[C@H]1/C(=C/CO)O[C@@H]2CC(=O)N21 [Clavulanate potassium salt] | 1.01 | 1.03 | 1.08 | 1.03 | 1.12 | 0.995 | 0.999 | 
2 | CCN1CCN(C(=O)N[C@@H](C(=O)N[C@@H]2C(=O)N3C(C(=O)O)=C(CSc4nnnn4C)CS[C@H]23)c2ccc(O)cc2)C(=O)C1=O [Cefoperazone dihydrate] | 0.0254 (active) | 0.0208 (active) | 0.0794 (active) | 0.16 (active) | 0.00365 (active) | 0.144 | 0.00245 (active) | 0.00991 (active)
3 | CCCC(=O)Nc1ncnc2c1ncn2[C@@H]1O[C@@H]2COP(=O)(O)O[C@H]2[C@H]1OC(=O)CCC [Bucladesine sodium salt] |  | 1 | 1.01 | 0.998 | 1.01 | 1.01 | 1.01 | 1.02
4 | Cc1onc(-c2ccccc2Cl)c1C(=O)N[C@@H]1C(=O)N2[C@@H]1SC(C)(C)[C@@H]2C(=O)O [Cloxacillin sodium salt] | 1.01 | 1 | 0.99 | 1.01 |  | 0.994 | 0.0356 (active) | 
5 | CCn1cc(C(=O)O)c(=O)c2cnc(N3CCNCC3)nc21 [Pipemidic acid] |  | 0.113 (active) | 0.0338 (active) | 0.0731 (active) | 0.996 | 0.107 | 0.04 (active) | 1.02
6 | NC(=O)c1cc[n+](CC2=C(C(=O)[O-])N3C(=O)[C@@H](NC(=O)[C@@H](c4ccccc4)S(=O)(=O)O)[C@H]3SC2)cc1 [Cefsulodin sodium salt] | 0.944 | 0.999 | 0.976 | 0.865 (active) | 0.983 | 1 | 0.978 | 
7 | COc1ccc2c(c1)c(CC(=O)O)c(C)n2C(=O)c1ccc(Cl)cc1 [Indomethacin] |  | 0.966 | 0.448 (active) | 1 | 1.01 | 1.01 | 0.974 | 0.967
8 | O=C(O)c1cccnc1 [Niacin] |  | 1.02 | 1.06 | 0.993 | 1.09 | 1.02 | 0.985 | 1.05
9 | COc1ccc(Cl)cc1C(=O)NCCc1ccc(S(=O)(=O)NC(=O)NC2CCCCC2)cc1 [Glibenclamide] | 0.984 | 1.02 | 1.03 | 1.01 | 0.956 | 1.01 | 1 | 0.953
10 | Cn1c(=O)c2c(ncn2C)n(C)c1=O [Caffeine] |  | 1.04 | 1.03 | 1.01 | 1.02 | 0.993 | 0.999 | 1.02
11 | Cn1c(=O)c2[nH]cnc2n(C)c1=O [Aminophylline] |  | 1.03 | 1.03 | 0.979 | 1.05 | 0.993 | 1.01 | 1.03
12 | CCN(CC)CC(=O)Nc1c(C)cccc1C [Lidocaine hydrochloride] | 0.999 | 1.02 | 1.01 | 1 | 1.03 | 0.963 | 0.996 | 1.02
13 | Cc1onc(-c2c(F)cccc2Cl)c1C(=O)N[C@@H]1C(=O)N2[C@@H]1SC(C)(C)[C@@H]2C(=O)O [Flucloxacillin sodium] | 0.993 | 1.01 | 0.999 | 0.989 | 0.132 | 1.02 | 0.0123 (active) | 
14 | CN(C)CCC=C1c2ccccc2C=Cc2ccccc21 [Cyclobenzaprine hydrochloride] | 0.98 | 0.955 | 0.866 (active) | 0.998 | 0.936 | 1 | 0.853 | 0.933
15 | CCOC(=O)O[C@]1(C(=O)COC(=O)CC)CC[C@H]2[C@@H]3CCC4=CC(=O)C=C[C@]4(C)[C@H]3[C@@H](O)C[C@@]21C [Prednicarbate] | 1.01 | 1.03 |  | 1 | 1.04 | 0.992 | 0.967 | 1
16 | CCN1CCN(C(=O)N[C@@H](C(=O)N[C@@H]2C(=O)N3[C@@H]2SC(C)(C)[C@@H]3C(=O)O)c2ccccc2)C(=O)C1=O [Piperacillin sodium salt] |  | 0.098 (active) | 0.63 (active) | 0.291 (active) | 0.0163 (active) | 0.734 | 0.00671 (active) | 0.0135 (active)

Row | Compound | growth AUC normalised to DMSO control [1] | growth AUC normalised to DMSO control (Shigella flexneri) | growth AUC normalised to DMSO control (Vibrio cholerae) | growth AUC normalised to DMSO control [2] | growth AUC normalised to DMSO control (P. vulgatus WT) | growth AUC normalised to DMSO control [3] | growth AUC normalised to DMSO control [4] | growth AUC normalised to DMSO control (P. vulgatus RND KO)
17 | CC(=O)Oc1ccc(C(c2ccc(OC(C)=O)cc2)c2ccccn2)cc1 [Bisacodyl] |  | 1.01 | 0.991 | 1.01 | 1.04 | 1.01 | 1.01 | 1.02
18 | CCC(=O)OCC(=O)[C@@]1(OC(=O)CC)[C@@H](C)C[C@H]2[C@@H]3CCC4=CC(=O)C=C[C@]4(C)[C@@]3(Cl)[C@@H](O)C[C@@]21C [Beclomethasone dipropionate] | 0.99 | 0.956 | 0.965 | 1.01 | 0.972 | 1.01 | 0.975 | 
19 | CN(Cc1cnc2nc(N)nc(N)c2n1)c1ccc(C(=O)N[C@@H](CCC(=O)O)C(=O)O)cc1 [Amethopterin] | 0.983 | 0.948 | 0.912 | 0.982 | 0.916 | 0.997 | 0.7 | 
20 | COc1ccccc1OCC(O)COC(N)=O (stereo unspecified) [Methocarbamol] | 0.986 | 0.981 | 0.94 | 0.979 | 1.03 | 1 | 1 | 0.993
21 | Nc1nc(O)c2ncn(CCC(CO)CO)c2n1 [Penciclovir] | 1.01 | 1.01 | 1.06 | 1.02 | 1.03 | 1 | 0.997 | 1.02
22 | CCC(C)n1ncn(-c2ccc(N3CCN(c4ccc(OCC5COC(Cn6cncn6)(c6ccc(Cl)cc6Cl)O5)cc4)CC3)cc2)c1=O (stereo unspecified) [Itraconazole] | 1.01 | 1.03 | 1.04 | 0.998 | 1.1 | 1.02 | 1 | 1.1
23 | NS(=O)(=O)c1cc2c(cc1Cl)NC(Cc1ccccc1)NS2(=O)=O (stereo unspecified) [Benzylhydrochlorothiazide] |  |  |  |  | 1.1 | 1 | 0.994 | 1.08
24 | CCNC(=O)CCC/C=C\C[C@@H]1[C@@H](/C=C/[C@@H](O)CCc2ccccc2)[C@H](O)C[C@@H]1O [Bimatoprost] |  |  |  |  | 1.04 | 1.01 | 0.99 | 1.03
25 | O=C1C(=O)c2ccccc2C(O)=C1C1CCC(c2ccc(Cl)cc2)CC1 (stereo unspecified) [Atovaquone] |  | 0.976 |  | 0.993 | 1.02 | 0.992 | 1.01 | 1.02
26 | Cc1ncc([N+](=O)[O-])n1CCO [Metronidazole] |  |  |  | 1 | 0.0126 (active) | 1.04 | 0.991 | 0.0156 (active)
27 | Cc1cc(/C=C/c2ccc3cc(N(C)C)ccc3[n+]2C)c(C)n1-c1ccccc1 [Pyrvinium pamoate] |  |  | 0.865 |  | 1.08 | 1.02 | 0.61 | 1.01
28 | NNc1nncc2ccccc12 [Hydralazine hydrochloride] |  | 1.04 | 1.06 | 1.03 | 1.04 | 0.996 | 0.992 | 1.01
29 | CCOC(=O)[C@H](CCc1ccccc1)N[C@@H](C)C(=O)N(CC(=O)O)C1Cc2ccccc2C1 [Delapril Hydrochloride] |  |  |  |  | 0.999 | 1 | 0.987 | 1
30 | O=c1cc(-c2ccc(O)c(O)c2)oc2cc(O)cc(O)c12 [Luteolin] |  | 1 | 0.976 | 0.978 | 1.02 | 0.993 | 0.878 | 0.987
31 | CN1CCN(c2c(F)cc3c(=O)c(C(=O)O)cn(CCF)c3c2F)CC1 [Fleroxacin] |  | 0.0225 (active) | 0.0321 (active) | 0.0196 (active) | 0.585 | 0.00801 (active) | 0.00549 (active) | 0.727
32 | CC(C)NC[C@H](O)COc1cccc2ccccc12 [(S)-(-)-Propranolol hydrochloride] |  | 0.997 | 1.01 | 0.996 | 1.06 | 0.989 | 0.986 | 1.04
